Here are results for seven compounds from PubChem BioAssay (NCI).

Test systems include NCI-H23 lung; NCI-H226 lung; NCI-H322M lung; HOP-62 NSCLC; NCI-H460 lung; HOP-92 NSCLC; NCI-H522 lung; A549/ATCC NSCLC; 786-0 renal; COLO 205 colon; DU-145 prostate; K-562 leukemia; MALME-3M melanoma; MDA-MB-231 breast; RXF 393 renal; SF-268 CNS; SF-295 CNS; SF-539 CNS; UACC-257 melanoma; M14 melanoma.
Assay in all cases: NCI-60 one-dose screen, 48 h (100 = growth as untreated, 0 = no growth, -100 = all killed)
What all share (details): 10 µM unless noted

Compounds without any hit were thinned out: in the full panel of roughly 83,000, 20% have a hit.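 Treatment: one concentration, 48 hours, 96-well format. Scoring: percent growth, with anything below 10 considered active.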 Values without a mark were called inactive. Active and inactive are the calls of the source.

In the case of `C#Cc1nc(/C=C/C(=O)NO)cs1`, the growth in the assay on NCI-H23 lung is -86.7% (active); with NCI-H226 lung, 75.8%; in the assay with NCI-H322M lung it was 82.5%; in the assay with HOP-62 NSCLC, 48.5%; with NCI-H460 lung it was 63.4%; in the assay on HOP-92 NSCLC, -79.5% (active). The growth is -60% (active) with NCI-H522 lung; 69.6% with A549/ATCC NSCLC; -76.5% (active) with 786-0 renal; 79.8% in the assay on COLO 205 colon; -59.8% (active) in the assay on DU-145 prostate; 10.2% with K-562 leukemia. The growth was -30.5% (active) in the assay on MALME-3M melanoma; -48.6% (active) with MDA-MB-231 breast; -68.9% (active) with RXF 393 renal; 52.9% in the assay on SF-268 CNS; 46.3% with SF-295 CNS; -87.3% (active) in the assay with SF-539 CNS. Moreover, the growth with UACC-257 melanoma was 42.6%; with M14 melanoma, 70.3%.
Consider `Nc1ncc(-c2ccc3ncnc(NCc4ccccc4)c3c2)cn1`, for which the growth in the assay on NCI-H23 lung was 55.4%; in the assay on NCI-H226 lung it was 33.9%; in the assay with NCI-H322M lung, 8.77% (active); with HOP-62 NSCLC, 35.7%; in the assay on NCI-H460 lung it was 44.7%; with HOP-92 NSCLC it was 8.86% (active). Further, the growth in the assay with NCI-H522 lung was 23.8%; with A549/ATCC NSCLC it was 41.3%; in the assay on 786-0 renal, 31.3%; in the assay on COLO 205 colon, 69.3%; in the assay with DU-145 prostate, 23.7%; in the assay with K-562 leukemia, 67.6%. The growth with MALME-3M melanoma is 38%; in the assay on MDA-MB-231 breast it was 39.8%; with RXF 393 renal, 8.82% (active); in the assay on SF-268 CNS it was 44.8%; in the assay on SF-295 CNS it was 47.4%; in the assay on SF-539 CNS, 44.3%. The growth was 85.1% in the assay with UACC-257 melanoma and 65.6% in the assay on M14 melanoma.
As for `CN1CCN(c2ccc(Nc3nc(NCCCNS(=O)(=O)c4cccc5ccccc45)c4sccc4n3)cc2)CC1`, the growth in the assay on NCI-H23 lung was 30.4%; with NCI-H226 lung, 86%; in the assay with NCI-H322M lung, 11.4%; in the assay with HOP-62 NSCLC, 25.6%; in the assay with NCI-H460 lung, -14% (active); with HOP-92 NSCLC it was -43.6% (active). The growth was -81.1% (active) in the assay with NCI-H522 lung; -9.22% (active) with A549/ATCC NSCLC; -82.1% (active) in the assay with 786-0 renal; -74.1% (active) with COLO 205 colon; -6.73% (active) in the assay on DU-145 prostate; 5.72% (active) with K-562 leukemia. Further, the growth with MALME-3M melanoma is -91.6% (active); in the assay on MDA-MB-231 breast it was -29% (active); with RXF 393 renal, -87.1% (active); with SF-268 CNS it was -24.1% (active); with SF-295 CNS it was -71.8% (active); in the assay on SF-539 CNS it was -92.1% (active). In addition, the growth was -89% (active) in the assay with UACC-257 melanoma and -81.9% (active) with M14 melanoma.
`CCOC(=O)c1ccc(NC2=C(Cl)C(=O)c3nc(C)ccc3C2=O)cc1`: the growth with NCI-H23 lung is 52%; in the assay with NCI-H226 lung it was 85.5%; with NCI-H322M lung it was 96.7%; in the assay on HOP-62 NSCLC it was 113%; with NCI-H460 lung, 79.3%; in the assay on HOP-92 NSCLC it was 103%. In addition, the growth in the assay with NCI-H522 lung was 24.1%; with A549/ATCC NSCLC, 94.3%; in the assay on 786-0 renal, 55.5%; in the assay on COLO 205 colon it was 58.9%; in the assay with DU-145 prostate, 91%; with K-562 leukemia it was 7.29% (active). For the same compound, the growth was 11.7% in the assay on MALME-3M melanoma; 77.4% in the assay with MDA-MB-231 breast; 45.6% in the assay on RXF 393 renal; 70.8% in the assay on SF-268 CNS; 65% in the assay with SF-295 CNS; 54.3% with SF-539 CNS. In addition, the growth in the assay with UACC-257 melanoma was 44.2%; with M14 melanoma, 52.4%.
For the compound `Cc1ccc(C(=O)Nc2ccc(CNCCN3CCNCC3)c(C(F)(F)F)c2)cc1C#Cc1cnc2cccnn12`, the growth is 4.87% (active) in the assay with NCI-H23 lung; 97.1% with NCI-H226 lung; 55.3% with NCI-H322M lung; -48.8% (active) in the assay with HOP-62 NSCLC; -44.9% (active) in the assay on NCI-H460 lung; -28.2% (active) in the assay on HOP-92 NSCLC. Also, the growth in the assay with NCI-H522 lung is -33.9% (active); in the assay with A549/ATCC NSCLC, 16%; with 786-0 renal, -70.2% (active); with COLO 205 colon it was -53.2% (active); in the assay on DU-145 prostate, 6.09% (active); in the assay with K-562 leukemia, -22.2% (active). For the same compound, the growth in the assay with MALME-3M melanoma was -70.8% (active); in the assay on MDA-MB-231 breast, -75.6% (active); with RXF 393 renal, -90.1% (active); in the assay on SF-268 CNS, -14.2% (active); in the assay with SF-295 CNS, -37.4% (active); with SF-539 CNS, -83% (active). Besides, the growth with UACC-257 melanoma was -6.59% (active); with M14 melanoma it was -64.6% (active).
Consider `CCc1cc2c(cc1Cl)nc1c(=O)[nH]c(=O)nc-1n2CCOCC(C)(C)C`, for which the growth in the assay on NCI-H23 lung is 72.1%; with NCI-H226 lung it was 41.2%; with NCI-H322M lung it was 63.7%; with HOP-62 NSCLC, 104%; in the assay on NCI-H460 lung it was 56.4%; in the assay on HOP-92 NSCLC it was 110%. The growth in the assay with NCI-H522 lung is 70.5%; in the assay on A549/ATCC NSCLC, 75.5%; in the assay on 786-0 renal, 81.1%; in the assay on COLO 205 colon, 58.2%; with DU-145 prostate, 94.5%; in the assay on K-562 leukemia, 57.4%. Further, the growth with MALME-3M melanoma is -9.68% (active); with MDA-MB-231 breast, 67.2%; in the assay with RXF 393 renal, 75.5%; in the assay on SF-268 CNS, 88.1%; in the assay with SF-295 CNS, 71.8%; with SF-539 CNS it was 84.2%. Further, the values for the growth in the assay on UACC-257 melanoma and with M14 melanoma were 73.3% and 61.8%, respectively.
For the compound `NS(=O)(=O)c1ccc(CCn2c(-c3ccc(C(=O)O)cc3)nc(-c3ccccc3)c2-c2ccccc2)cc1`, the growth in the assay with NCI-H23 lung was 98.4%; in the assay on NCI-H226 lung, 98.3%; in the assay on NCI-H322M lung, 97%; in the assay on HOP-62 NSCLC, 104%; in the assay with NCI-H460 lung, 107%; in the assay on HOP-92 NSCLC, 94.6%. Also, the growth is 96.8% with NCI-H522 lung; 105% in the assay with A549/ATCC NSCLC; 103% with 786-0 renal; 112% in the assay on COLO 205 colon; 102% with DU-145 prostate; 96.8% in the assay on K-562 leukemia. In addition, the growth in the assay on MALME-3M melanoma is 97.9%; with MDA-MB-231 breast, 92.6%; with RXF 393 renal it was 104%; with SF-268 CNS, 93.8%; in the assay with SF-295 CNS it was 101%; in the assay on SF-539 CNS, 99.1%. The growth with UACC-257 melanoma and with M14 melanoma was 105% in each case.
